Source: PubChem BioAssay
MEX-5 binding – MEX-5 zinc finger RNA-binding disruptors – biochemical, C. elegans, fluorescence polarization, MLPCN library, primary screen | activity score (negative = inhibition of binding), % at 10 µM | MEX-5/FITC-TCR2 RNA binding; active compounds read low | Zinc finger protein mex-5 (Caenorhabditis elegans), Q9XUB2 | AID 1832, 2009 | 300,000 compounds, 0.38% hits;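 active = inhibition past about -25% in most replicates, and total fluorescence under double the plate's negative control median, limit read from the data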;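 also: 0% = DMSO and -100% = 5 µM competing unlabeled TCR2 RNA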
Target sequence (Q9XUB2 whole entry, looked up): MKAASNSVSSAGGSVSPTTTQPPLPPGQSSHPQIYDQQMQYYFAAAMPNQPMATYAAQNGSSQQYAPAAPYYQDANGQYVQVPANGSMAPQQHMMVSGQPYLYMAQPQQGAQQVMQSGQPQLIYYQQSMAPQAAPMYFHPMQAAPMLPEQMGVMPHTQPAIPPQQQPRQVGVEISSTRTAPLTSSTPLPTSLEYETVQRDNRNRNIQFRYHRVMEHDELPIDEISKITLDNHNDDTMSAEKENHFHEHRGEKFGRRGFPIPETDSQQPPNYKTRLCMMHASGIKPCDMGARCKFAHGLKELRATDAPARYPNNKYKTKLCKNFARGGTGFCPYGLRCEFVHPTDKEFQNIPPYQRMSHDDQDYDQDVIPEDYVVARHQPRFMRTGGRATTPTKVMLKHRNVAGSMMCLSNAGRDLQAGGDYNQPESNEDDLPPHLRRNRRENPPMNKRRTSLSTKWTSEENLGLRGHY
GLD-1 RNA inh – GLD-1/TGE RNA complex disruptors, primary screen, biochemical, fluorescence polarization | Female germline-specific tumor suppressor gld-1 (Caenorhabditis elegans), Q17339 | purified GLD-1 + fluorescein TGE RNA | inhibition, % at 5.96 µM | 320,000 compounds, 0.44% hits | AID 2280, 2010;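 active = percent inhibition above a per-plate cutoff, the plate mean of test compounds plus 3 SD, cut at about 30% in these data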;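 also: 0% = DMSO wells with GLD-1 and probe and 100% = wells lacking GLD-1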
CR mimetic SO – reduction of superoxide in aged yeast, primary screen, HTS | S. cerevisiae aged cells, superoxide DHE fluorescence; active compounds read low | superoxide response (% of plate mean), % at 10 µM | 330,000 compounds, 0.18% hits | AID 2690, 2010;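 active = superoxide response under a set limit, about three screen SD below normal, cut at about 65% in these data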;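 also: yeast aged for seven days with compound at 30 °C before DHE staining; 100% = average MFI of all compound-treated wells on the plate with controls excluded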
MCL1 BIM primary – inhibitors of MCL1 binding to BIM-BH3, primary screen, biochemical, fluorescence polarization; 320,000 compounds, 0.68% hits; inhibition, % at 10.9 µM; GST-MCL1 / FITC-Bim-BH3 fluorescence polarization; Induced myeloid leukemia cell differentiation protein Mcl-1 (Homo sapiens), Q07820;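 active = inhibition above the mean inhibition of all tested compounds plus 3 SD, set per campaign, cut at about 40% in these data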;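 also: 0% = DMSO wells and 100% = unlabeled Bim-BH3 peptide control; higher means more loss of mP so more displacement of Bim peptide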
BCLXL inh – inhibitors of human Bcl-xL, primary screen, biochemical, fluorescence polarization, HTS; AID 2129, 2009; GST-Bcl-xL / FITC-Bim BH3 peptide fluorescence polarization; 320,000 compounds, 0.7% hits; inhibition, % at 10.9 µM; Bcl-2-like protein 1 (Homo sapiens), Q07817;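 active = inhibition above the mean of all tested compounds plus 3 SD, cutoff set per campaign, cut at about 30% in these data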;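 also: 0% = DMSO wells and 100% = unlabeled Bim-BH3 peptide competitor; inhibitors lower millipolarization by displacing the labeled peptide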
Target sequence (Q07817 whole entry, looked up): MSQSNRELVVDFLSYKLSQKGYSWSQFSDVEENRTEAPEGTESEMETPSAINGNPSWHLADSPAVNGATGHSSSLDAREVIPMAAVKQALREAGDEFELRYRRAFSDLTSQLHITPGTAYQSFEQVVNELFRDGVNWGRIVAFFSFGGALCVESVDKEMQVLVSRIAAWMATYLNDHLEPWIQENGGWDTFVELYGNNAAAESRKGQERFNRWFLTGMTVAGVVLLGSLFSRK
LANA-H2B inh – blockers of LANA interaction with H2A/H2B – biochemical, FP readout, HTS, primary screen. Protein LANA1 (Human herpesvirus 8 type P (isolate GK18)), Q9QR71. cell-free LANA-H2A/H2B peptide, fluorescence polarization. inhibition, % (no concentration beside the values). 320,000 compounds, 0.6% hits. AID 2629, 2010; in the data active = inhibition mostly above about 10%, no sharp cut-off; inactive = mostly below about 6.7%
BCLXL inh confirm – Bcl-xL inhibitors blocking Bim BH3 binding, confirmation, counter-screen for MCL1 inhibitor project, biochemical, fluorescence polarization; shares compounds with MCL1 BIM primary; GST-Bcl-xL / FITC-Bim BH3 peptide FP binding; inhibition, % at 10.9 µM; 1,700 compounds, 54% hits;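 active = inhibition above a cutoff equal to the mean inhibition of all tested compounds plus 3 SD, cut at about 30% in these data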;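 also: 0% = DMSO wells and 100% = unlabeled Bim BH3 control peptide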
MCL1 inh confirm – inhibitors of MCL1 binding to BIM-BH3, confirmation, biochemical, fluorescence polarization, triplicate; shares compounds with MCL1 BIM primary; GST-MCL1 / FITC-Bim-BH3 fluorescence polarization; inhibition, % at 10.9 µM; 1,700 compounds, 61% hits;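 active = inhibition above the average of all tested compounds plus 3 SD, cut at about 40% in these data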;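 also: 0% = DMSO wells and 100% = unlabeled Bim-BH3 control peptide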
* marks the source's active call; other numbers are inactive results. A selection: hits, their analogues and other compounds. The true share with any hit is near 1.9%.

What do the screens show for `Cc1cccc2cccnc12`?
GLD-1 RNA inh: 0.1; CR mimetic SO: 118.8; MCL1 BIM primary: 2.7; BCLXL inh: 0.3; LANA-H2B inh: 2.3

How did CCOc1cc(/C=C2\CCCc3c2nc2ccccc2c3C(=O)O)ccc1OC do in these assays?
MEX-5 binding: -16.3; GLD-1 RNA inh: 144.7*; CR mimetic SO: 85.3; MCL1 BIM primary: 165.7*; BCLXL inh: 142.6*; LANA-H2B inh: 85.3*; BCLXL inh confirm: 15.4; MCL1 inh confirm: 11.7

Results for COc1ccccc1CNCCS(=O)(=O)NN1CCOCC1 ?
CR mimetic SO: 96.6

How did Cc1cc[n+](-c2[nH]c(=O)sc2/C=N/N=C(\[O-])CCn2c3ccccc3c3ccccc32)cc1 do in these assays?
GLD-1 RNA inh: 21.8; CR mimetic SO: 97.2; MCL1 BIM primary: 49.0*; BCLXL inh: 26.8; LANA-H2B inh: -2.8; BCLXL inh confirm: 18.8; MCL1 inh confirm: 50.1*

What do the screens show for `COc1ccc2[nH]c3c(c2c1)CCN1C(=O)C(CC(=O)NCc2cccc(C(F)(F)F)c2)C[C@H](C(=O)N2CCCCC2)[C@@]31CCc1ccccc1` (stereo partly specified)?
CR mimetic SO: 116.0

What do the screens show for `N#Cc1cc(O)c(-n2nnc3ccccc32)cc1C#N`?
MEX-5 binding: -1.1; GLD-1 RNA inh: -4.1; CR mimetic SO: 114.7; MCL1 BIM primary: -8.2; BCLXL inh: 0.4; LANA-H2B inh: 0.2

Results for COc1ccccc1NC(=O)CC(NC1CCCCC1)C(=O)O (stereo unspecified) ?
MEX-5 binding: -0.1; GLD-1 RNA inh: -1.4; CR mimetic SO: 102.8; MCL1 BIM primary: 62.2*; BCLXL inh: 0.0; LANA-H2B inh: 7.1; BCLXL inh confirm: -16.2; MCL1 inh confirm: -17.8

Results for CCOC(=O)c1cc2n(c1/N=C/N(C)C)-c1ccccc1C2=O ?
MEX-5 binding: inconclusive; GLD-1 RNA inh: 169.5*; CR mimetic SO: 109.7; MCL1 BIM primary: active; BCLXL inh: 191.5*; LANA-H2B inh: 8.8; BCLXL inh confirm: 185.5*; MCL1 inh confirm: active

What do the screens show for `COCCCNC(=O)c1ccc2c3c(onc13)-c1ccccc1C2=O`?
MEX-5 binding: -78.9*; GLD-1 RNA inh: 196.8*; CR mimetic SO: 150.4; MCL1 BIM primary: active; BCLXL inh: active; LANA-H2B inh: 11.1; BCLXL inh confirm: active; MCL1 inh confirm: active

How did Cc1cc2ncn(-c3ncccc3[N+](=O)[O-])c2cc1C do in these assays?
MEX-5 binding: -8.8; GLD-1 RNA inh: 79.5*; CR mimetic SO: 117.4; MCL1 BIM primary: 101.7*; BCLXL inh: 85.5*; LANA-H2B inh: -3.9; BCLXL inh confirm: 22.9; MCL1 inh confirm: 34.0

Results for COc1ccc(CC(=O)Nc2nccs2)cc1OC ?
MEX-5 binding: -1.1; GLD-1 RNA inh: 0.8; CR mimetic SO: 99.5; MCL1 BIM primary: 1.9; BCLXL inh: 4.8; LANA-H2B inh: -7.6

How did CC(C)C[C@H](NC(=O)C1CC(=O)N(c2ccc3c(c2)OCO3)C1)C(=O)NC1CCCC1 (stereo partly specified) do in these assays?
MEX-5 binding: -20.7; GLD-1 RNA inh: 38.2*; CR mimetic SO: 99.6; MCL1 BIM primary: 56.2*; BCLXL inh: 56.0*; LANA-H2B inh: 2.8; BCLXL inh confirm: 49.1*; MCL1 inh confirm: 59.2*

How did COc1ccc(-c2nn(-c3ccccc3)cc2/C=C2/SC(=S)N(CCC(=O)O)C2=O)cc1 do in these assays?
MEX-5 binding: 2.1; GLD-1 RNA inh: -13.3; CR mimetic SO: 106.2; MCL1 BIM primary: 2.4; BCLXL inh: 5.5; LANA-H2B inh: -3.9

Results for CCCc1cc(=O)oc2c3c(c(Cl)cc12)OCN(CCCO)C3 ?
MEX-5 binding: -1.9; GLD-1 RNA inh: 47.5*; CR mimetic SO: 132.2; MCL1 BIM primary: 89.1*; BCLXL inh: 76.0*; LANA-H2B inh: 8.0; BCLXL inh confirm: 55.4*; MCL1 inh confirm: 82.0*

What do the screens show for `COc1ccc(CC(=O)N(C)CC(=O)Nc2ccc(F)cc2)cc1S(=O)(=O)N1CCOCC1`?
GLD-1 RNA inh: 4.4; CR mimetic SO: 94.0; MCL1 BIM primary: 0.3; BCLXL inh: -2.0; LANA-H2B inh: 4.9

Results for COCCNC(=S)N1CCN(c2nc(-c3ccc(Cl)cc3)cs2)CC1 ?
MEX-5 binding: 0.1; GLD-1 RNA inh: -4.0; CR mimetic SO: 106.5; MCL1 BIM primary: 5.1; BCLXL inh: 1.9; LANA-H2B inh: -3.4

What do the screens show for `Nc1c(C(=O)NC2CC2)sc2nc3c(c(-c4ccco4)c12)CC/C3=C/c1ccco1`?
GLD-1 RNA inh: 84.8*; CR mimetic SO: 105.0; MCL1 BIM primary: 115.0*; BCLXL inh: 72.9*; LANA-H2B inh: 2.4; BCLXL inh confirm: 64.0*; MCL1 inh confirm: 95.6*

How did CCOC(=O)c1cc2c(=O)n3ccccc3nc2n(Cc2ccco2)c1=NC(=O)c1ccc(OC)cc1 do in these assays?
MEX-5 binding: -6.0; GLD-1 RNA inh: 9.8; CR mimetic SO: 123.2; MCL1 BIM primary: 41.2*; BCLXL inh: 26.9; LANA-H2B inh: -1.7; BCLXL inh confirm: 10.8; MCL1 inh confirm: -2.0

Results for CCOc1ccc(/C=C/C(=O)Nc2ccc(OC)cc2[N+](=O)[O-])cc1 ?
MEX-5 binding: inconclusive; GLD-1 RNA inh: 63.0*; CR mimetic SO: 89.2; MCL1 BIM primary: 83.2*; BCLXL inh: 56.8*; LANA-H2B inh: 15.2; BCLXL inh confirm: 59.9*; MCL1 inh confirm: 68.5*

Results for CCN1CCN(c2cc(N3CCN(C(=O)c4ccco4)CC3)c3c4c(onc24)-c2ccccc2C3=O)CC1 ?
MEX-5 binding: 5.7; GLD-1 RNA inh: 18.6; CR mimetic SO: 126.7; MCL1 BIM primary: 102.8*; BCLXL inh: 91.7*; LANA-H2B inh: -33.3; BCLXL inh confirm: 52.1*; MCL1 inh confirm: 19.8

What do the screens show for `CCSc1nnc(-c2ccc(OC)cc2)o1`?
MEX-5 binding: -0.6; GLD-1 RNA inh: -2.6; CR mimetic SO: 99.8; MCL1 BIM primary: 8.6; BCLXL inh: 6.6; LANA-H2B inh: 0.7
